The results in this text go back to PubChem BioAssay (NCI).

The structures appear in SMILES notation. The panel holds about 83,000 compounds, 20% with a hit somewhere; the sample as a whole holds those more often.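 Single-dose data. Exposure time 48 hours. Values below 10 considered active.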 Unmarked numbers belong to inactive results. Calls of active or inactive are those of the source.

This assay relates to ACHN renal. Kind of assay: NCI-60 one-dose screen, 48 h (100 = growth as untreated, 0 = no growth, -100 = all killed). Conditions: 10 µM unless noted.
Consider `COc1ccc(-c2csc(NC(=O)CN3CCN(c4cc5c(cc4F)c(=O)c(C(=O)O)cn5C4CC4)CC3)n2)cc1`, for which the growth was 11.8%.
Then `O=C(O)c1ccc(=O)[nH]n1`, with 98.8%.
As for `COc1ccc(-c2cc(NC(=O)Nc3ccc(O)cc3)no2)cc1`, the figure is 55.4%; as for `CCN(CC)CCCNc1cc(OC)cc2nc3cc(Cl)ccc3nc12`, 3.95% (active).
On to `Clc1nc(Cl)c2c3c(sc2n1)CCCC3`, for which the growth was 45.1%.
On to `CNCCCn1c2c(c3ccc([N+](=O)[O-])cc3c1=O)C(=O)c1cc(OC)cnc1-2`, for which the growth was -65.2% (active).
As for `C=C1CC2(OC1=O)C(=O)Nc1ccccc12` (centres undefined), the figure is 7.77% (active).
Turning to `CN1CCN(Cc2ccc(NC(=O)c3cncc(C#Cc4c(N)ncc5ccc(C#N)cc45)c3)cc2C(F)(F)F)CC1`, the growth is -92.8% (active).
Regarding `O=C1O[C@H]([C@H](O)CO)C(O)=C1O`, the growth was 93.9%.
In the case of `COC(=S)SCN(CSC(=S)OC)c1ccc(Cl)cc1`, the growth is 75.3%.
On to `Cc1ccc(/C=C2\Oc3cc(OCC(=O)c4ccc(Cl)cc4)ccc3C2=O)cc1`, for which the growth was 95.2%.
Consider `CCN(C(=O)CN1CCN(c2cc3c(cc2F)c(=O)c(C(=O)O)cn3C2CC2)CC1)c1nc(-c2ccc(OC)cc2)cs1`, for which the growth was 78%.
As for `OC(c1cc(-c2ccccc2)nc2ccc(Cl)cc12)C1CCCCN1` (centres undefined), the figure is 22.1%; as for `CC#CC#Cc1cccc(=O)o1`, 68.5%.
On to `CNCc1cccc2c1OCCOCCOCCN(C)S(=O)(=O)c1ccc(cc1)-c1cnc(N)c(n1)C(=O)N2`, for which the growth was 22.1%.
Turning to `CCCCCCCCCCCCCCCCCCSC1=CC(=O)C(OC)=C(OC)C1=O`, the growth was 93.1%.
Regarding `CC1=C(C)C(=O)OC([C@](C)(O)[C@]2(O)CC[C@@]3(O)[C@@H]4C[C@H]5O[C@]56CC=CC(=O)[C@]6(C)[C@H]4CC[C@]23COC(=O)c2ccc(C)o2)C1` (some centres undefined), the growth is -95.7% (active).
`O=C1C[C@H](Sc2nc(-c3ccc(F)cc3)cc(C(F)(F)F)n2)[C@H]2CO[C@@H]1O2`: the growth was 88.9%.
As to `C=C1CC[C@@H]2[C@](C)(COC(C)=O)[C@H](OC(C)=O)CC[C@@]2(C)[C@@H]1CC(Nc1ccc(S(=O)(=O)Nc2nc(C)cc(C)n2)cc1)C1=CCOC1=O` (some centres undefined), the growth was 71.6%.
Regarding `COc1ccc(S(=O)(=O)NCCNc2nccc(-c3c(-c4cccc([N+](=O)[O-])c4)nc4sccn34)n2)cc1`, the growth is 62.4%.
For the compound `O=C(Nc1ccc(Nc2cc(Nc3ccccc3)ncn2)cc1)Nc1cc(C(F)(F)F)ccc1F`, the growth is 66.9%.
For `COc1ccc(/C=C/C(=O)c2c(O)c(C)c(O)c3c2OC2=CC(O)=C(C(C)=O)C(=O)[C@]23C)cc1`, the growth is 0.0747% (active).
For `C=C(C[n+]1ccccc1)[C@@H]1CC[C@]2(C(=O)OC)CC[C@]3(C)[C@H](CC[C@@H]4[C@@]5(C)CC[C@H](O)C(C)(C)[C@@H]5CC[C@]43C)[C@@H]12`, the growth is 96.5%.
Take `CCCCCCCCCCCCNC(=O)[C@H]1CSC(c2ccc(OC)c(F)c2)N1` (some centres undefined): the growth is -100% (active).
Then `COc1ccccc1N1CCN(CCn2c(=O)c3c(c4ccccc4n3C)n(C)c2=O)CC1`, with 98.5%; and `CC(C)[C@H]1COC(=O)N1[C@@H]1C(=O)N([C@@H](CCC(=O)N2CCN(C3CCCC3)CC2)C(=O)N[C@@H]2CCCc3ccccc32)[C@@H]1/C=C/c1cccc(Br)c1`, with 48.9%; and `Cc1nc2nc(N)nc(N)c2nc1C`, with 96.3%.
On to `COc1cnc2c(c1)C(=O)c1c-2n(CCCBr)c(=O)c2cc([N+](=O)[O-])ccc12`, for which the growth was 3.87% (active).
As for `COc1ccc(-n2cc(-c3ccccc3)c3c(SCC(=O)N/N=C/c4ccc([N+](=O)[O-])cc4)ncnc32)cc1`, the figure is 105%; as for `O=C(O)c1cn(C2CC2)c2cc(N3CCN(Cc4nc5c(cnn5-c5ccc([N+](=O)[O-])cc5)c(=O)[nH]4)CC3)c(F)cc2c1=O`, 103%.
With `CCOC(=O)c1cnc2ccc(OC)cc2c1Nc1cccc(S(=O)(=O)NC)c1`, the growth was 91.5%.
`CCN(CC)CCCC(C)NCCCNc1cccc2cccnc12` (centres undefined): the growth was 108%.
Take `COc1ccc(C/C(C)=C(\c2ccc(Cl)cc2)c2ccc(OCCN3CCCCCC3)cc2)cc1`: the growth was 86.4%.
As for `C=C1C(=O)O[C@H]2[C@H]1CC/C(Cn1cc(Cn3ccc4cc(Cl)ccc43)nn1)=C\CC[C@@]1(C)O[C@@H]21`, the figure is -97.8% (active).
As for `COc1cc(/C=N/N(C)C)ccc1O`, the figure is 100%; as for `CC(=O)Nc1ccc2c(c1)c(NC(C)=O)nn2C(=O)Nc1ccc(Cc2ccccc2)cc1`, 65.8%.
In the case of `CC(C)(C)n1cc(-c2ccnc(NCCNS(=O)(=O)c3ccccc3)c2)c(-c2cccc(O)c2)n1`, the growth is 67.1%.
On to `CN1C2CCC1/C(=C\c1ccc(Cl)cc1)C1=C2[C@@H](c2ccc(Cl)cc2)C(C#N)=C(N)O1` (some centres undefined), for which the growth is 93.9%.
Turning to `O=[N+]([O-])c1cccc(-c2nc3sccn3c2-c2ccnc(NCCCNS(=O)(=O)c3cccc(F)c3)n2)c1`, the growth was 6.36% (active).
